Assay results from PubChem BioAssay (Tox21).
Several values for one entry are separate records, joined by “and”; a condition that tells them apart may be missing. Equal values may be shown once. Inconclusive results are not listed. Where a call stands in place of a potency, no number is given. Where a structure was tested more than once in an assay, its records may differ in their call. Activity calls are given as the source filed them. Unless noted, the call rests on the fitted dose curve; in most records, active means well fitted curve in the direction sought with a large enough effect in the repeat runs; inconclusive means weak or mixed curves; inactive means no such curve, though single readings can be large; an effect the other way counts as inactive or inconclusive.

Key:
[1] = qHTS assay to identify aromatase inhibitors - cell viability counter screen (AID 743084); details: MCF-7 aro ERE viability, CellTiter-Fluor, 24 h; series mostly up to 70.3 µM;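 further: cells stimulated with testosterone during compound exposure; nearly all actives have a fitted effect of over 55% in size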; further: potency means the concentration at half of the fitted maximal effect
[2] = target: Aryl hydrocarbon receptor (Homo sapiens) (UniProt P35869); experiment: qHTS assay to identify small molecule that activate the aryl hydrocarbon receptor (AhR) signaling pathway (AID 743085); details: HepG2 AhR-luc (HG2L7.5c1), luciferase, 24 h; series mostly up to 70.3 µM; further: nearly all actives have a fitted effect of over 15% in size; further: potency means the concentration at half of the fitted maximal effect;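 on activation: HG2L7.5c1 human HepG2 liver cells with stably integrated DRE-driven firefly reporter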
Sequence of Aryl hydrocarbon receptor (Homo sapiens) (P35869 whole entry, looked up): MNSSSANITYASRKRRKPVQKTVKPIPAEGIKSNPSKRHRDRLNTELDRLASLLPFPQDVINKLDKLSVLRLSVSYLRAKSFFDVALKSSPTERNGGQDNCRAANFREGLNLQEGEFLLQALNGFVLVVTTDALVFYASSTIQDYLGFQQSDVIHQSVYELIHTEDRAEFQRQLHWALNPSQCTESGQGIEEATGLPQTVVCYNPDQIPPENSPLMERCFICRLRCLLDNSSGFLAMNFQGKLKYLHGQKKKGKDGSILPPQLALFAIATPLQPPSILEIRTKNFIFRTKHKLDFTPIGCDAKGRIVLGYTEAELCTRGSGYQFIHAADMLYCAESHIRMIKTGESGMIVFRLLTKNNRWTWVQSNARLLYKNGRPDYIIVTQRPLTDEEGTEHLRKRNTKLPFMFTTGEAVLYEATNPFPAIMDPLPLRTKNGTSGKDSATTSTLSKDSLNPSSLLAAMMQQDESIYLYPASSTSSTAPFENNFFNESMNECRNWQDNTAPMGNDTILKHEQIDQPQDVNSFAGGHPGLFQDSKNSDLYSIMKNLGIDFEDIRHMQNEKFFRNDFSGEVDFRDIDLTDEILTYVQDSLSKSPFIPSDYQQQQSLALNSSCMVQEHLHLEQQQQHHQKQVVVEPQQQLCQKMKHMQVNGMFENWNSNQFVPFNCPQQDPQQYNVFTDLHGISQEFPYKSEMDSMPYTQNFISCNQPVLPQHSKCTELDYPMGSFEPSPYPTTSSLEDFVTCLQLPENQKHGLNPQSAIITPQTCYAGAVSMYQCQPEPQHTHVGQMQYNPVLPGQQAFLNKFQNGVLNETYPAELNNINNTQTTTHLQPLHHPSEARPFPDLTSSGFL
In short: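 AhR agonist activity is inferred from enhanced light output of a DRE-controlled firefly luciferase reporter in HepG2 cells, measured with ONE-Glo following 24 h treatment at 37C.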

[3] = qHTS assay to identify small molecule that activate the aryl hydrocarbon receptor (AhR) signaling pathway - cell viability counter screen (AID 743086); details: HepG2-AhR-luc viability, CellTiter-Fluor, 24 h; series mostly up to 70.3 µM; further: nearly all actives have a fitted effect of over 45% in size; further: potency means the concentration at half of the fitted maximal effect
In short: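 HepG2-AhR-luc (HG2L7.5c1) cells, 4000/well, treated 24 h at 37 C with compound; viability measured as CellTiter-Fluor fluorescence after 30 min in the same wells as the luciferase read.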

[4] = qHTS assay to identify small molecule antagonists of the peroxisome proliferator-activated receptor gamma (PPARg) signaling pathway - cell viability counter screen (AID 743194); details: PPARg-bla HEK293H viability, CellTiter-Glo luminescence, 17 h; Potency: co-treated with 50 nM rosiglitazone unless noted; series mostly up to 62.6 µM; further: nearly all actives have a fitted effect of over 55% in size; further: potency means the concentration at half of the fitted maximal effect
In short: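 Cytotoxicity counter screen in PPARg-bla HEK293H cells, same wells as reporter assay. Compounds plus 50 nM rosiglitazone (final) for 17 h at 37 C, then viability read by CellTiter-Glo luminescence.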

[5] = qHTS assay for small molecule agonists of the antioxidant response element (ARE) signaling pathway - cell viability counter screen (AID 743203; calls by dose curve; further: nearly all actives have a fitted effect of over 55% in size; further: potency means the concentration at half of the fitted maximal effect); details: ARE-bla HepG2 viability, CellTiter-Glo luminescence, 16 h; series mostly up to 73.3 µM
In short: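 Parallel cytotoxicity read-out for the ARE-bla screen: HepG2 reporter cells, 16 hrs with compounds, then CellTiter-Glo luminescence.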

[6] = qHTS assay for small molecule activators of the heat shock response signaling pathway - cell viability counter screen (AID 743209); details: HSE-bla HeLa viability, CellTiter-Glo luminescence, 5 h; series mostly up to 62.6 µM; further: nearly all actives have a fitted effect of over 50% in size; further: potency means the concentration at half of the fitted maximal effect
In short: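 To flag cytotoxic compounds, HSE-bla HeLa cells plated at 1500 cells/well were dosed for 5 h at 37 C, followed by the reporter FRET read and then CellTiter-Glo, with luminescence recorded 30 min after reagent addition.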

[7] = target: Peroxisome proliferator-activated receptor gamma (Homo sapiens) (UniProt P37231); experiment: qHTS assay to identify small molecule agonists of the peroxisome proliferator-activated receptor gamma (PPARg) signaling pathway (AID 743094; active means well fitted activation curve with a large enough effect in the signal ratio in the repeat runs, not every such curve was filed as active; the % refers to the signal ratio); details: HEK293H PPARg-UAS-bla, beta-lactamase FRET ratio, 17 h; series mostly up to 57 µM
Sequence of Peroxisome proliferator-activated receptor gamma (Homo sapiens) (P37231 whole entry, looked up): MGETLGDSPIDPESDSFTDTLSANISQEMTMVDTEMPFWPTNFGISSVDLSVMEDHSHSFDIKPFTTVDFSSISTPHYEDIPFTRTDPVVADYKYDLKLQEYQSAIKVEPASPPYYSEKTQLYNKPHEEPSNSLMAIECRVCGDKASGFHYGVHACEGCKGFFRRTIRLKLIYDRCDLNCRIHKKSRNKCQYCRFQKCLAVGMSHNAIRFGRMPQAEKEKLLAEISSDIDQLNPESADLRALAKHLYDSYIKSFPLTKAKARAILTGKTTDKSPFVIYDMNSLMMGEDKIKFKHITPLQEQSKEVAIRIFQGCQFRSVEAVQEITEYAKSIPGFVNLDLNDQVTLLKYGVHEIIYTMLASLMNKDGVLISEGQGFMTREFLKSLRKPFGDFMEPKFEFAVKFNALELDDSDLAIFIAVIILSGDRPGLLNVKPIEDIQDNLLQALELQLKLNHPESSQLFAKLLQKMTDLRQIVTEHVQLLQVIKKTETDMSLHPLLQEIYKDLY
In short: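 Fluorescence-based beta-lactamase readout in HEK293H PPARg UAS-bla cells after 17 h compound exposure (37C) and 1 h B/G FRET substrate incubation at room temperature.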

[8] = target: Peroxisome proliferator-activated receptor gamma (Homo sapiens) (UniProt P37231); experiment: qHTS assay to identify small molecule antagonists of the peroxisome proliferator-activated receptor gamma (PPARg) signaling pathway (AID 743191; calls by dose curve; further: nearly all actives have a fitted effect of over 30% in size; further: potency means the concentration at half of the fitted maximal effect); details: HEK293H PPARg-UAS-bla, beta-lactamase ratio, antagonist, 17 h; series mostly up to 62.6 µM
In short: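 GeneBLAzer PPARg UAS-bla HEK293H cells, 5 h post-plating, exposed to compounds 17 h at 37C. LiveBLAzer B/G FRET substrate added for 1 h at room temperature; beta-lactamase reporter read by fluorescence intensity.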

[9] = qHTS assay for small molecule activators of the heat shock response signaling pathway (AID 743210; active means well fitted activation curve with a large enough effect in the signal ratio in the repeat runs, with a control signal flat, not every such curve was filed as active; the % refers to the signal ratio;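 further: HeLa cells with beta-lactamase reporter driven by heat shock elements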); details: HeLa HSE-bla reporter, beta-lactamase ratio, 5 h; series mostly up to 62.6 µM
In short: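 Following overnight attachment, HSE-bla HeLa cells received test compounds for 5 h at 37 C; beta-lactamase activity was then detected via FRET substrate fluorescence.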

[10] = qHTS assay for small molecule agonists of the antioxidant response element (ARE) signaling pathway (AID 743202; active means well fitted activation curve with a large enough effect in the signal ratio in the repeat runs, not every such curve was filed as active; the % refers to the signal ratio; further: potency means the concentration at half of the fitted maximal effect); details: HepG2 ARE-bla reporter, beta-lactamase FRET, 16 h; series mostly up to 73.3 µM
In short: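 HepG2 ARE-bla cells; 16 h treatment at 37 C; FRET-based beta-lactamase fluorescence read after 2 h substrate incubation at room temperature.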

| SMILES | Potency [1] | Potency [2] | Potency [3] | Potency [4] | Potency [5] | Potency [6] | Potency [7] | Potency [8] | Potency [9] | Potency [10] |
| --- | --- | --- | --- | --- | --- | --- | --- | --- | --- | --- |
| CCC[CH2][Sn]([Cl])([Cl])[CH2]CCC | 1.39 µM (active) and 686 nM (active) | inactive | 1.39 µM (active) and 486 nM (active) | 882 nM (active) and 43.6 nM (active) | 276 nM (active) and 34.4 nM (active) | 54.9 nM (active) | – | – | – | – |
| CC(C)(c1ccccc1)c1ccc(O)cc1 | 48.2 µM (active) | inactive | – | – | 60.6 µM (active) | inactive | inactive | inactive | inactive | – |
| CSc1nc(NC(C)C)nc(NC(C)C)n1 | inactive | inactive | inactive | inactive | inactive | inactive | inactive | – | inactive | – |
| Cc1cccc(N=Nc2ccc(N(C)C)cc2)c1 | – | 13.9 µM (active) and 9.69 µM (active) | – | inactive | inactive | inactive | inactive | – | – | – |
| CCC(=O)Nc1ccc(Cl)c(Cl)c1 | inactive | 54.5 µM (active) | inactive | inactive | inactive | inactive | inactive | – | inactive | – |
| CC(C)Nc1ccc(Nc2ccccc2)cc1 | 30.5 µM (active) and 54.5 µM (active) | inactive and 2.17 µM (active) | – | – | inactive | inactive | – | – | – | 27.3 µM (active) |
| CC(C)=CC1C(C(=O)OCc2cccc(Oc3ccccc3)c2)C1(C)C (configuration not stated) | inactive | inactive | inactive | inactive | inactive | inactive | – | – | inactive | inactive |
| CC(C)(O)C(=O)Nc1ccc([N+](=O)[O-])c(C(F)(F)F)c1 | inactive | inactive | inactive | inactive | inactive | inactive | – | – | inactive | 27.9 µM (active) and 22.4 µM (active) |
| O=C(O)c1nn(Cc2ccc(Cl)cc2Cl)c2ccccc12 | inactive | inactive | inactive | inactive | inactive | inactive | – | – | inactive | 54.1 µM (active) |
| OC(c1ccc(Cl)cc1)(c1cncnc1)c1ccccc1Cl (configuration not stated) | inactive | inactive | inactive | inactive | inactive | inactive | – | 54.9 µM (active) | inactive | – |
| O=C1C(Cl)=C(Cl)C(=O)c2ccccc21 | 4.34 µM (active) and 27.3 µM (active) | 17.3 µM (active) and 10.9 µM (active) | – | 39 µM (active) and 11 µM (active) | 68.8 µM (active) and 21.7 µM (active) | 27.6 µM (active) and 12.3 µM (active) | – | – | – | – |
| O=[N+]([O-])/N=C1\NCCN1Cc1ccc(Cl)nc1 | inactive | – | inactive | inactive | inactive | inactive | inactive | inactive | inactive | inactive |
| ClC(Cl)(Cl)c1ccccc1 | inactive | inactive | inactive | inactive | inactive | inactive | – | – | inactive | inactive |
| Oc1ccc(Cl)cc1Cc1ccccc1 | inactive and 30.6 µM (active) and 49.2 µM (active) | inactive | inactive | – | 68.6 µM (active) and 55.1 µM (active) | 54.9 µM (active) and 45.4 µM (active) and inactive | inactive | – | – | – |
| Cl | inactive | inactive | inactive | inactive | inactive | inactive | – | – | inactive | inactive |
